A selection: hits, their analogues and other compounds. The true share with any hit is near 20%.
HCMV inh – inhibitors of human cytomegalovirus | 4.5% of 410,000 active | AID 1259415 | activity change, negative = inhibition, % at 57.5 µM | HFF cells, HCMV-luciferase reporter, 72 h; active compounds read low; in the data active = activity change below about -60%; inconclusive = no clear call, values can overlap the other calls; inactive = above about -39%
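Two compound doses tested in HFFs infected with HCMV-luciferase, MOI 1 PFU/cell, 72 h at 37C. Lysate luminescence read with OneGlo; data normalized against buffer-only and 10uM Salinomycin inhibitor controls.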
Shiga inhibitor – inhibitors of Shiga toxin in Vero cells; inhibition, % at 38.7 µM; 9.2% of 290,000 active; Vero cells, Shiga toxin protein synthesis inhibition reporter; AID 2315; in the data active = inhibition mostly above about 28%, no sharp cut-off; inactive = mostly below about 43%
Pf growth 96h – P. falciparum growth inhibition at 96 hour, primary screen for plastid delayed-death inhibitors | P. falciparum luciferase reporter growth, 96 h | Potency, µM (titrated, usually from 28.7 µM), actives largely listed as inhibitors | 6.9% of 320,000 active | AID 504834
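Compounds incubated with erythrocytes infected by luciferase-expressing P. falciparum (2% hematocrit, 0.05% parasitemia final) for 96 hours, 37 C in 5% CO2. Growth inhibition scored as decreased luciferase luminescence.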
Pf growth 48h – inhibits P. falciparum growth in the first generation, 48 h; P. falciparum luciferase growth in erythrocytes, 48 h; Potency, µM (series often up to 28.7 µM), usual class: inhibitors; 5.9% of 310,000 active; AID 504832
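In quantitative HTS format, infected erythrocytes bearing luciferase-reporter parasites were treated for a single generation at 37 C. Luminescence after adding detection reagent served as the growth measure.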
Cycloheximide cs – affects cycloheximide protein synthesis inhibition readout, counter-screen; cell reporter, cycloheximide protein synthesis inhibition counterscreen; max response, %; 12% of 300,000 active; in the data active = max response mostly above about 13%, no sharp cut-off; inactive = mostly below about 14%; note: read at 38.3 µM for the half of the compounds with a filed dose
A number is an active result; - = inactive; ? = inconclusive; . = no result shown; [ ] = dose if it differs, or a comment. Unless noted, calls come from the whole dose curve; as a rule, active = well fitted inhibition curve with a large enough effect; inconclusive = small, poorly fitted or top-dose-only effect, or another doubt; inactive = no such curve, though single readings can be large or run the other way.

SMILES | HCMV inh | Shiga inhibitor | Pf growth 96h | Pf growth 48h | Cycloheximide cs
Cc1ccc(C(C(=O)NC2CCCC2)N2CCCC(C)C2)cc1 (centres undefined) | - | - | ? | - | -
Cc1ccc(C2=NOC(C)(c3nnc(-c4ccc(Cl)cc4)o3)C2)cc1 (centres undefined) | - | - | - | - | -
O=C(NCCc1ccccc1)c1ccc(CSc2nc3ccncc3n2Cc2cccc(F)c2)cc1 | - | . | . | . | .
CC1CCC2(CC1)NC(=O)N(CC(=O)Nc1ccc3c(c1)OCCCO3)C2=O (centres undefined) | - | . | - | ? | .
CCCCn1c2c(c(=N)c3c1CCC3)CCC2 | -89 | - | 0.033µM | 0.15µM | -
O=C(NCc1ccccc1)/C(=N\O)c1ccccc1 | - | 54.0 | - | - | 21.3
CN(C)c1ccc(/C=C2\C(=O)Nc3ccccc32)cc1 | . | 78.4 | . | . | 76.4
COc1ccc2c(c1)sc1ncc(C(=O)NCc3cccc(Cl)c3)c(=O)n12 | - | . | . | . | .
O=C(CNC(=O)C1CCCCC1)NC1CCCCC1 | - | - | ? | - | -
Cc1nnc(NC(=O)c2ccc(S(=O)(=O)C(F)F)cc2)s1 | - | - | - | - | 27
CCC(=O)c1cn(Cc2ccccc2C#N)c2ccccc12 | - | - | ? | . | -
CN(c1ccc(C(=O)NCCSC(C)(C)C)cc1)S(C)(=O)=O | - | 140 | . | - | 37
CC(C)[C@H](NC(=O)OC(C)(C)C)C(=O)NCC1CCC(C(=O)N[C@@H](Cc2ccccc2)C(=O)O)CC1 (some centres undefined) | - | - | - | . | -
CCCOC1(NC(=O)c2ccccc2)C(C)=CC(=O)C=C1C | - | - | 3.3µM | - | -
COC(=O)c1c(S(C)(=O)=O)nc(-c2ccccc2)[nH]c1=O | ? | - | ? | - | -
O=[N+]([O-])c1ccc(/C=[N+](\[O-])CCO)o1 | - | - | ? | ? | -
CN(C)S(=O)(=O)c1ccc(C(=O)N2CCCC2c2nc3ccccc3s2)cc1 (centres undefined) | - | - | ? | ? | -
CC(NC(=O)c1cc2ccccc2o1)c1ccccc1 (centres undefined) | ? | - | - | - | -
COc1ccccc1NC(=O)CC(=O)c1ccccc1 | - | 55 | - | - | -
CC1CN=C(c2ccc(Cl)cc2)c2c3ccccc3[n+]([O-])n21 (centres undefined) | - | . | . | . | .
CC(/C=N/NC(=O)c1nnn(-c2nonc2N)c1CN1CCCCC1)=C\c1ccccc1 | - | - | 9.3µM | ? | -
CCOC(=O)c1sc2ncc([N+](=O)[O-])cc2c1N | - | - | - | - | -
COCCSc1ccccc1C(=O)N1CCc2ccccc21 | - | - | ? | - | -
CCN1CCN(C(=S)c2ccc(OCC(=O)N3CCOCC3)cc2)CC1 | - | - | - | . | -
O=C(NCCc1ccccc1)c1cc2ccccc2oc1=O | -103.0 | - | 9.28µM | - | -
SMILES | HCMV inh | Shiga inhibitor | Pf growth 96h | Pf growth 48h | Cycloheximide cs
O=C(NCCc1ccc(Cl)cc1)c1cccs1 | - | 133.6 | ? | - | 42.5
N/C(=N\OC(=O)c1ccco1)c1ccc(Br)cc1 | - | 95 | - | - | 39
CC1CN(c2oc(-c3cccs3)nc2C#N)CC(C)O1 (centres undefined) | - | - | - | 10µM | -
C=CCn1c(CCNC(=O)c2ccccc2F)nnc1SCC(=O)Nc1nc2ccccc2s1 | - | - | 12µM | . | -
Cc1ccccc1Cn1c(C)nc2ccccc21 | -87 | - | - | ? | -
CCc1ccc(N(C(=O)c2csnn2)C(C(=O)NC(C)(C)CC)c2ccccn2)cc1 (centres undefined) | - | - | - | - | -
COc1cc(CNCCSc2nnnn2C)cc(Br)c1OCc1ccc(F)cc1 | - | - | . | ? | -
Cc1ccc(Nc2nc(CSc3nnc(-c4ccccc4)n3C)cs2)cc1 | ? | 52 | ? | - | 32
CC(C)(C)OC(=O)CNC(=O)c1[nH]cnc1C(=O)NC(c1ccccc1)c1ccccc1 | - | - | ? | ? | -
COc1cc2ncnc(NCc3ccccc3C)c2cc1OC | - | - | 13µM | 15µM | -
COc1ccc(CN2C3CCCC2CC(NC(=O)Nc2cccc(C)c2)C3)cc1 (centres undefined) | - | - | - | 7.4µM | -
O=c1[nH]c(O)c(N=Nc2ccc3c(c2)OCCO3)c(=O)[nH]1 | -82.1 | 88.1 | - | - | 31.8
CCN(Cc1ccccc1)S(=O)(=O)c1cc(C(=O)NCC2CCCCC2)ccc1OC | -83.0 | - | 11.7µM | ? | -
CCCS(=O)(=O)NC(=O)C1(C)CCN(C(=O)c2cccs2)C1 (centres undefined) | - | . | . | . | .
Cc1cc(N/N=C(/CCC(=O)O)C(=O)O)nc2ccccc12 | - | - | - | - | -
CC(Cc1ccccc1)NC(=O)c1ccc(N)cc1 (centres undefined) | - | 62.1 | 11.7µM | - | 37.3
N#Cc1cc(S(=O)(=O)c2ccccc2)c(N)[nH]c1=O | - | - | ? | 3.7µM | -
N/C(=N\OC(=O)c1cc(-c2ccccc2)nc2ccccc12)c1ccc(Cl)cc1 | - | - | ? | - | -
OCCN(Cc1ccccc1)Cc1ccccc1O | ? | - | ? | 4.1µM | -
COc1ccccc1NC(=O)c1cn(CCC#N)nc1-c1ccc(F)cc1 | - | - | 12µM | - | -
COc1ccc2c(c1)nc1n2CN(CC2CCCO2)CN1Cc1ccccc1 (centres undefined) | . | 49 | 12µM | 9.3µM | 32
CN1CCN(C(=O)C2CCC(=O)N(CCc3cccc(F)c3)C2)CC1 (centres undefined) | - | - | 9.3µM | ? | -
N#Cc1ccc(COC(=O)c2cccnc2Cl)cc1 | - | - | - | - | -
COc1cc(/C=C/C(=O)Oc2coc(CSc3ncccn3)cc2=O)cc(OC)c1OC | - | - | - | - | -
O=C(CSc1nnnn1-c1ccccc1F)Nc1nc2ccccc2s1 | - | - | - | . | -
SMILES | HCMV inh | Shiga inhibitor | Pf growth 96h | Pf growth 48h | Cycloheximide cs
Cc1ccccc1NC(=O)c1cc(=O)c2ccccc2o1 | - | - | - | - | -
COc1ccc(CCN(C)CCCC(C#N)(c2cc(OC)c(OC)c(OC)c2)C(C)C)cc1OC (centres undefined) | - | - | 5.2µM | 12µM | -
OC(c1ccccc1)(C1CCCCC1)C(CN1CCOCC1)c1ccccc1 (centres undefined) | - | - | - | 2.9µM | -
Cc1cccc(NC(=O)c2oc3ccccc3c2NC(=O)Cc2coc3c(C)c(C)ccc23)c1 | - | . | . | . | .
COc1ccc(/C=N/NS(=O)(=O)c2ccc(C)cc2)cc1 | . | - | 3.29µM | - | -
CCCCCCn1c(=O)[nH]c2c(c1=O)CCC2 | - | - | - | - | -
COC(=O)C1CCN(C(=O)C2CCC(=O)N(CCc3cccc(F)c3)C2)CC1 (centres undefined) | - | - | ? | - | -
Cn1c(O)c(/C=N/N2CCOCC2)c(=O)n(-c2ccccc2)c1=S | - | - | - | - | -
Cc1ccc(C(=O)N2CCC3(CC2)NCCc2[nH]cnc23)cc1C | - | - | - | - | -
COc1ccc(CCNC(=O)C2CCN(S(=O)(=O)c3c(C)noc3/C=C/c3ccc(C)cc3)CC2)cc1OC | - | . | . | . | .
O=C(/C(=C/c1ccccc1Cl)c1ccccc1)N1CCOCC1 | - | - | - | - | -
CC(NC(=O)CN1CCN(Cc2cccc(F)c2)CC1)c1ccccc1 (centres undefined) | - | - | ? | - | -
NC(=O)NC(=O)COC(=O)/C=C/c1cccc(Br)c1 | - | - | - | - | -

From PubChem BioAssay
